Experimental data taken from PubChem BioAssay AID1852 (Sanford-Burnham Center for Chemical Genomics, 2009).
Out of some 2,500 compounds screened, about 1,100 (44%) were called active. So high a share suggests a set chosen from earlier hits. Some of the results follow. A number with no mark means an inactive call.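 Rule for the calls: active = inhibition above 50% at 4 µM in the single-point screen; inactive = inhibition of 50% or less.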

Assay: TNF-a-driven NF-kB reporter inhibitors, primary screen, selectivity assay for NOD1/NOD2 signaling inhibitor project, cell-based, HEK293T NF-kB-Luc, luminescence (AID 1852)
Conditions: TNF-a induced, 14 h, at 4 µM, stronger effect = higher value

Structure (SMILES)	inhibition
CCCn1c(C)cc(C(=O)COc2ccc(C)nc2[N+](=O)[O-])c1C	-16.5%
Cc1noc(C)c1S(=O)(=O)N1CCCC(C(=O)NCc2ccccc2Cl)C1 (stereo not drawn)	21.1%
CCCCN(CC)S(=O)(=O)c1ccc(C(=O)Nc2nnc(-c3ccccc3Cl)o2)cc1	59.6% (active)
C=CCn1c(Oc2ccccc2F)nc2c1c(=O)n(C)c(=O)n2C	78.4% (active)
COC(=O)c1ccc(CSc2nc3ccccc3c(=O)n2Cc2ccco2)o1	6.3%
N#Cc1c(NC(=O)CSc2ncn[nH]2)sc2c1CCCCC2	73.9% (active)
CCS(=O)(=O)c1ccc2oc(SCC(=O)NC3CCCC(C)C3C)nc2c1 (stereo not drawn)	15.3%
Cc1ccc(Nc2c([N+](=O)[O-])c(=O)oc3ccccc23)cc1C	6.4%
CCCCCCCCn1c2c(c(=N)c3c1CCC3)CCCC2	79.5% (active)
CC(C)c1nc(SCC(=O)Nc2nc3c(s2)CCCC3)c2ccccc2n1	-69.4%
O=C(Nc1cc(Cl)ccc1-n1cncn1)c1ccc([N+](=O)[O-])s1	34.3%
Cc1sc2ncnc(Sc3nnnn3-c3ccc(Cl)cc3)c2c1C	87% (active)
O=C1C=C(c2ccccc2)C[C@H](c2cccs2)[C@H]1n1nnc([N+](=O)[O-])n1	35.8%
Cc1cc(C)cc(OCC(=O)OC/C(O)=C(\C#N)c2nc3ccccc3[nH]2)c1	103% (active)
Cc1cccc(CS(=O)(=O)c2ncc(Cl)c(C(=O)Nc3nnc(C(C)C)s3)n2)c1	84.2% (active)
COc1ccc(-c2nc3nc(N)nn3cc2C)cc1F	22.9%
Cc1ccccc1N=Nc1ccc(O)c2ncccc12	105% (active)
COC(=O)C1CCN(C(=O)C2CCN(C(=O)[C@@H](NS(=O)(=O)c3ccc(C)cc3)C(C)C)CC2)CC1	15.9%
O=C(Nc1ccc(Cl)c(S(=O)(=O)N2CCOCC2)c1)c1ccc(OCC2CCCO2)cc1 (stereo not drawn)	94.7% (active)
CCOc1ccc(Nc2nc(N)nc(CCl)n2)cc1	65.6% (active)
COc1ccc(Cc2nc3ccc(C(=O)N4CCN(C)C(C)C4)cc3o2)cc1OC (stereo not drawn)	45.4%
CCc1ccc(NC(=O)c2cnc(N3CCN(c4ccccn4)CC3)c3ccccc23)cc1	78.3% (active)
COc1ccc(-c2csc(NC(=O)c3ccccc3NS(=O)(=O)c3ccc(F)c(F)c3)n2)cc1	82.3% (active)
O=C(c1ccc(Cn2c(=S)[nH]c3ccccc3c2=O)cc1)N1CCN(c2ccccn2)CC1	17.4%

Structure (SMILES)	inhibition
O=C(CCl)Nc1cc(SCC(O)CO)cc([N+](=O)[O-])c1 (stereo not drawn)	96.6% (active)
CCc1ccc(C(=O)OCC(=O)c2c(N)n(CC(C)C)c(=O)n(C)c2=O)cc1	23.2%
CCCN(CCC)c1ncnc2nc[nH]c12	83.4% (active)
Cc1cccc(N2CCN(C(=S)NCCc3ccccc3)CC2)c1C	-31.3%
N=C1SCC(=O)N1c1ncc(Cc2cccc(Cl)c2)s1	101% (active)
O=C(CSc1n[nH]c(-c2ccccn2)n1)Nc1cccc(Cl)c1	81.4% (active)
COc1ccccc1-c1nnc(SCC(=O)Nc2nc(-c3ccccc3)cs2)n1C	31.2%
Cc1ccc(S(=O)(=O)/C(=C/Cl)NC(=O)c2ccccc2)cc1	11.6%
CCCN(CCC)S(=O)(=O)c1ccc(C(=O)Nc2nnc(-c3cc(OC)cc(OC)c3)o2)cc1	68.9% (active)
c1ccc(CNc2ncnc3ccccc23)cc1	65.6% (active)
CCCCCCCCCCn1ccc(=N)cc1	83.1% (active)
c1ccc(CCCNc2ncccn2)cc1	19%
Cc1[nH]n(-c2ccccc2)c(=O)c1/C=N/NC(=O)c1cccc([N+](=O)[O-])c1	76.8% (active)
O=C(CSCc1ccccc1Cl)N1CCN(c2ccccn2)CC1	-30.9%
O=C(CSc1cccc2cccnc12)Nc1ccc(S(=O)(=O)N2CCOCC2)cc1	104% (active)
COc1ccc2cc(C(N)=O)c(=Nc3ccc(C)cc3)oc2c1	62.3% (active)
CC1=C(C(=O)NC2CCCc3c2cnn3-c2ccc(F)cc2F)OCCO1 (stereo not drawn)	40.2%
Cc1nc2ccc(NS(=O)(=O)c3ccc4c(c3)OCCO4)cc2s1	72.1% (active)
CC1CCN(C(=O)c2ccc(S(=O)(=O)Cc3cccc(F)c3)c([N+](=O)[O-])c2)CC1	16.5%
O=[N+]([O-])c1ccc(O)c(/C=N/Nc2ncnc3c2cnn3-c2ccccc2)c1	46.3%
Nc1ncnc(NCc2ccc(F)cc2)c1[N+](=O)[O-]	60.6% (active)
CC1CC(C)C[N+](=C2C=C(N3CCCC3)CC(C)(C)C2)C1 (stereo not drawn)	49.7%
Cn1c(/C=C/c2ccc(Br)cc2)c([N+](=O)[O-])c(=O)n(C)c1=O	-12.1%
CC(=O)NC(c1ccccc1)c1cc([N+](=O)[O-])c2cccnc2c1O (stereo not drawn)	99.5% (active)

Structure (SMILES)	inhibition
CSc1nc2ccc(NS(=O)(=O)c3ccc4c(c3)OCCO4)cc2s1	100% (active)
CC1=C(C(=O)OCc2ccc3c(c2)OCO3)C(c2ccc(Cl)cc2)NC(=O)N1 (stereo not drawn)	102% (active)
O=C(Nc1ccc(-c2nc3ncccc3o2)cc1)c1ccc([N+](=O)[O-])o1	27.5%
COc1ccc(S(=O)(=O)Nc2ccccc2C(=O)Nc2nc(-c3ccc(F)cc3)cs2)cc1OC	81.4% (active)
CCN(c1ccc(C)cc1)S(=O)(=O)c1nnc(NC(=O)c2ccco2)s1	10.4%
Nc1cc2ccncc2c2ccccc12	90.8% (active)
CC1Sc2ccc(S(=O)(=O)CCC(=O)N3CCN(c4ccccc4F)CC3)cc2NC1=O (stereo not drawn)	39.3%
COc1ccccc1CN(C)C(=O)c1cc(-c2cc(OC)c(OC)c(OC)c2)nc2ccccc12	20.3%
O=C(Nc1ccc(Cl)cn1)c1ccc(Br)c(S(=O)(=O)N2CCCCC2)c1	39.5%
COCCNC(=S)N(CCc1c(C)[nH]c2ccc(C)cc12)Cc1cc(OC)c(OC)c(OC)c1	19.3%
O=C(O)CCn1cc(/C=C/C(=O)c2ccc(Cl)cc2)c(-c2cccc(Br)c2)n1	-4.4%
O=c1c2c(nc3c(-c4ccc(Cl)cc4)c[nH]n13)CCCC2	75.3% (active)
Cn1c(=O)c([N+](=O)[O-])c(N2CCN(Cc3ccc4c(c3)OCO4)CC2)c2ccccc21	18.3%
COc1ccccc1N1CCN(C(=O)c2sc3ncnc(N4CCN(c5ccccn5)CC4)c3c2C)CC1	-30.1%
O=C(CSc1nc2ccccc2c(=O)n1Cc1ccccc1)Nc1ccc(Br)cc1C(=O)O	53.2% (active)
Cc1cc(C)c(S(=O)(=O)/N=C2/C=C(Sc3ncn[nH]3)C(=O)c3ccccc32)cc1C	75.1% (active)
NS(=O)(=O)c1ccc(Sc2nc3ccccc3s2)c([N+](=O)[O-])c1	35.3%
CC1=NOC(=O)/C1=C\c1ccc(-c2cc(Cl)ccc2Cl)o1	-2.6%
CC(=O)N1c2ccc(S(=O)(=O)N3CCC(C(=O)Nc4cccc(C)n4)CC3)cc2CC1C (stereo not drawn)	40.5%
O=C(Nc1ccc(Cl)c(Cl)c1)Nc1ccccc1NS(=O)(=O)c1cccs1	94.3% (active)
S=C(Nc1ccc(Oc2ccccc2)cc1)N1CCN(c2ccccn2)CC1	21%
O=c1oc2ccc(Br)cc2cc1S(=O)(=O)c1ccc(F)cc1	68% (active)
C=C1C(=O)O[C@@H]2C[C@@H](C)[C@@H]3C=CC(=O)[C@@]3(C)[C@@H](OC(C)=O)[C@H]12	101% (active)
O=S(=O)(Nc1nc2ccccc2nc1N1CCN(c2ccccc2F)CC1)c1ccc(Cl)cc1	86.2% (active)

Structure (SMILES)	inhibition
CCN(CC)S(=O)(=O)c1cccc(NC(=O)c2ccc(Br)cc2)c1	27.5%
CCn1nc(C)c(NC(=O)/C=C/c2ccc(OC)c(COc3ccc(Br)cc3)c2)c1C	38.5%
COc1ccc(C(=O)n2cc(C(=O)c3cc(C)ccc3O)cn2)cc1OC	36.5%
COc1ccc2c(c1)c(=O)oc1c(C)c(OCc3ccc(C(=O)O)cc3)ccc12	34.1%
COc1ccc(/C=C/c2cc(-c3ccc(C)cc3)o[n+]2C)cc1	30.9%
O=C1C(=O)c2ccc(-c3ccccc3)cc2-c2ccccc21	102% (active)
CCCCN(CC)S(=O)(=O)c1ccc(C(=O)Nc2nnc(-c3cccs3)o2)cc1	59.1% (active)
CN(Cc1cccnc1)C(=O)c1cc(COc2ccc3ncccc3c2)on1	42.9%
Cn1nccc1C(=O)NC1CCCc2c1cnn2-c1ccccc1F (stereo not drawn)	51.8% (active)
CCOc1ccc(S(=O)(=O)Nc2cc(SCC(=O)O)c(O)c3ccccc23)cc1	92.5% (active)
COC(=O)c1ccccc1OCCCOc1ccc(C)cc1OC	-116%
COc1cc(/C=N/NC(=O)c2ccc(COc3cc(C)ccc3C(C)C)cc2)cc(OC)c1O	40.7%
CC(C)c1ccc(S(=O)(=O)c2cc3cc(Br)ccc3oc2=O)cc1	32.3%
O=[N+]([O-])c1cccc(S(=O)(=O)Nc2nc3ccccc3nc2Nc2cccc(S(=O)(=O)N3CCCCC3)c2)c1	97.6% (active)
CCc1nc(SCC(=O)N2CCN(c3ccccc3)CC2)c2oc3ccccc3c2n1	0.6%
CN(Cc1ccccc1)S(=O)(=O)c1nnc(NC(=O)c2ccc(F)cc2)s1	74.3% (active)
COc1ccc(C(=O)N/N=C(\c2ccccc2)c2ccccn2)cc1	46.3%
O=C(Nc1nnc(S(=O)(=O)N2CCCCCC2)s1)c1ccc(Cl)cc1	-43%
C/C(=N\NC(=O)c1cc(-c2cccs2)nc2ccccc12)c1ccccn1	106% (active)
CCn1c(SCC(=O)Nc2nc(-c3ccccc3)cs2)nnc1-c1ccccc1	34.3%
CCS(=O)(=O)c1ncc(Cl)c(C(=O)Nc2ccc(C)cc2)n1	99.2% (active)
